Reference: PubChem BioAssay AID1745853 (National Center for Advancing Translational Sciences (NCATS), 2022)
The whole screen tested about 25,000 compounds, of which about 970 (3.9%) were called active. Not shown: some 8% with an inconclusive outcome. No rule for the calls is given here. The entries come from a sample that favours actives as a whole.

Tests used:
Assay in all cases: Primary Screen for Target Class Profiling of Small Molecule Inhibitors of Methyltransferases
[1] = biological target: Catechol O-methyltransferase (Homo sapiens) (UniProt P21964); conditions: purified enzyme, MTase-Glo SAH luminescence; activity change, negative = inhibition: at 40 µM, stronger effect = lower value; outcome: 40 uM
Sequence of Catechol O-methyltransferase (Homo sapiens) (P21964 whole entry, looked up): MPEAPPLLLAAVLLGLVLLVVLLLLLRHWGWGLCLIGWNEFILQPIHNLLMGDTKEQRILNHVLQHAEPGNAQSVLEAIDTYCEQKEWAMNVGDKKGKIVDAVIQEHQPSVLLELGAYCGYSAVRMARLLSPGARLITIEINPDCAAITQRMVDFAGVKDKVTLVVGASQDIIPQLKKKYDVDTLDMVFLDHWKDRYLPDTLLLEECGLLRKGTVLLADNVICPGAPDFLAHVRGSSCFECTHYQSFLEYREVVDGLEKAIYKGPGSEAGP
Method in brief: (§1)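 Each enzyme was reacted with SAM and its substrate, with compounds tested once at 40 uM; SAH formed was read by MTase-Glo luminescence.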

[2] = biological target: Glycine N-methyltransferase (Homo sapiens) (UniProt Q14749); conditions: purified enzyme, MTase-Glo SAH luminescence; measured here: GNMT inhibition; at 40 µM; stronger effect = lower value
Sequence of Glycine N-methyltransferase (Homo sapiens) (Q14749 whole entry, looked up): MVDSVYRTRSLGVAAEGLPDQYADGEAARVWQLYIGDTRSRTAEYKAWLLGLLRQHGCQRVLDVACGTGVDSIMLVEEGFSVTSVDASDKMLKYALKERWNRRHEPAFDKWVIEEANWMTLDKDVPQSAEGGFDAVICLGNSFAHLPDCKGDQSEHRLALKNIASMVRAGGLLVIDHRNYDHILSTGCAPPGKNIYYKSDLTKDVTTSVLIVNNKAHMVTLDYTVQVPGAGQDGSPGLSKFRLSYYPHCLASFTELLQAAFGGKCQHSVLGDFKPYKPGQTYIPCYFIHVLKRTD
Method in brief: as §1

[3] = biological target: Guanidinoacetate N-methyltransferase (Homo sapiens) (UniProt Q14353); conditions: purified enzyme, MTase-Glo SAH luminescence; measured here: GAMT inhibition; at 40 µM; stronger effect = lower value
Method in brief: as §1

[4] = biological target: Histamine N-methyltransferase (Homo sapiens) (UniProt P50135); conditions: purified enzyme, MTase-Glo SAH luminescence; measured here: HNMT inhibition; at 40 µM; stronger effect = lower value
Sequence of Histamine N-methyltransferase (Homo sapiens) (P50135 whole entry, looked up): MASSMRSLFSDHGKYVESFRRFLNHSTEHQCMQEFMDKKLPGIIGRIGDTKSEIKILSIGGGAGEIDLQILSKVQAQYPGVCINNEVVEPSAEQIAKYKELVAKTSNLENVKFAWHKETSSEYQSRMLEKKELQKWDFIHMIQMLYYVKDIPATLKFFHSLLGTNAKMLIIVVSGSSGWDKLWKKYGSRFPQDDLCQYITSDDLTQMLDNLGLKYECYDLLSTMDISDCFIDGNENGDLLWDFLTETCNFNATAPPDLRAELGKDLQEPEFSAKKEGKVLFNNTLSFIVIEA
Method in brief: as §1

[5] = biological target: Nicotinamide N-methyltransferase (Homo sapiens) (UniProt P40261); conditions: purified enzyme, MTase-Glo SAH luminescence; measured here: NNMT inhibition; at 40 µM; stronger effect = lower value
Sequence of Nicotinamide N-methyltransferase (Homo sapiens) (P40261 whole entry, looked up): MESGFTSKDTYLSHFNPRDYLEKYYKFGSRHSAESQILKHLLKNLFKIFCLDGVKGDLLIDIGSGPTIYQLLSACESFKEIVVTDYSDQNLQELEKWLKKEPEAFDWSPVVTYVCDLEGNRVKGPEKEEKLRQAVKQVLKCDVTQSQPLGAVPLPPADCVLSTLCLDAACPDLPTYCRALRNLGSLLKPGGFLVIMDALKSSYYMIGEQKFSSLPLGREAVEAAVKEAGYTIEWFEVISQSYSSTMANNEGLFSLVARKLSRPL
Method in brief: as §1

[6] = biological target: Phenylethanolamine N-methyltransferase (Homo sapiens) (UniProt P11086); conditions: purified enzyme, MTase-Glo SAH luminescence; measured here: PNMT inhibition; at 40 µM; stronger effect = lower value
Sequence of Phenylethanolamine N-methyltransferase (Homo sapiens) (P11086 whole entry, looked up): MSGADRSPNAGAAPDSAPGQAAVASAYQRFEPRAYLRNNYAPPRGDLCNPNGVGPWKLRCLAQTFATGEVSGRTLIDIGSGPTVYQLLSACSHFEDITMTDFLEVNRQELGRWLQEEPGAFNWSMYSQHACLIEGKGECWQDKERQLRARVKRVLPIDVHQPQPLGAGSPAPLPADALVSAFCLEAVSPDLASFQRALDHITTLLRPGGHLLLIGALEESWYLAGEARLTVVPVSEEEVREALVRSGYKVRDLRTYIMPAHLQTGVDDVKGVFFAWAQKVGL
Method in brief: as §1
% is scaled to controls: 0 for no effect and ±100 for the full control effect.

Row | SMILES | activity change, negative = inhibition [1] | activity change, negative = inhibition [2] | activity change, negative = inhibition [3] | activity change, negative = inhibition [4] | activity change, negative = inhibition [5] | activity change, negative = inhibition [6]
1 | CC(=O)c1ccc2c(c1)[C@H](NC(=O)c1ccc(F)c(Cl)c1)[C@H](O)C(C)(C)O2 | -7.4% (inactive) | -1.85% | -7.24% | -2.99% | -18.7% | -13.1%
2 | O=C(CCc1nnc2n(Cc3ccc(Cl)cc3)c(=O)c3ccccc3n12)N1CCN(c2ccccc2F)CC1 | -4.23% (inactive) | -7.84% | 3.64% | -1.5% | -3.97% | -4.97%
3 | Cc1cccc(-c2nnn3c2nc(N2CCC(C)CC2)c2ccccc23)c1 | -0.09% (inactive) | -5.45% | 0.818% | 1.53% | -1.89% | -5.11%
4 | CCN(CC)CCCCNc1ncc2cc(-c3c(Cl)cccc3Cl)c(NC(=O)NC(C)(C)C)nc2n1 | -1.2% (active) | -7.18% | 10.6% | -54.9% | -20.4% | 0.23%
5 | COC(=O)c1ncn2c1C(=O)N(Cc1ccc(OC)cc1)C(C)(C(=O)NCc1ccccc1)C2 (configuration not stated) | -12.8% (inactive) | -10.1% | -0.727% | -7.43% | -6.98% | -9.09%
6 | COc1ccc2cc3n(c2c1)CC(C)(C(=O)NC1CCCC1)N(CCc1ccc(SC)cc1)C3=O (configuration not stated) | -1.16% (inactive) | 0.148% | 0% | 3.11% | -0.661% | -4.18%
7 | Cc1c(NS(=O)(=O)c2cccc3c2C(=O)c2ccccc2C3=O)c(=O)n(-c2ccccc2)n1C | -6.91% (inactive) | -20.9% | 3.01% | -5.26% | -8.5% | -27%
